The values below come from PubChem BioAssay (NCATS).

Molecules are shown by their SMILES. Values joined by “and” are separate entries in the source; they are usually repeats but may differ in a detail not shown here. Equal entries are not always repeated. Results filed as inconclusive are left out. Some compounds were tested as several samples or in several runs, with calls that do not always agree. Unmarked numbers belong to inactive results. Active and inactive are the calls of the source. The call rests on the fitted dose curve; in most records, active means well fitted inhibition curve with a large enough effect; inconclusive means small, poorly fitted or top-dose-only effect; inactive means flat fitted curve, though single readings scatter.

Assay [1] relates to CRL-7250. Description: Cytotoxic Profiling of Annotated Libraries Using Quantitative High-Throughput Screening (AID 1296008). Further: potency means the concentration at half of the fitted maximal effect. On max response: on the % scale 0 is the no-effect control and ±100 the full control effect. The conditions noted are these: Five cell lines viability, CellTiter-Glo ATP luminescence, 48-72 h; max response: stronger effect = lower value. The procedure, abridged:
(§1)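 Compounds were pin-transferred onto cells and incubated 48 or 72 hr at 37 degree Celsius, 95% humidity. CellTiter-Glo was added, plates sat 10 min at room temperature, then ATP-coupled luminescence was imaged as the viability read-out.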
(ATP-based viability assays read luminescence as a measure of living cells.)

The test system of assay [2] is HEK293. The description is as above. Conditions: Five cell lines viability, CellTiter-Glo ATP luminescence, 48-72 h; max response: stronger effect = lower value. The procedure, abridged:
as §1

Assay [3] concerns HaCat. The description is as above. Conditions: Five cell lines viability, CellTiter-Glo ATP luminescence, 48-72 h; max response: stronger effect = lower value. The procedure, abridged: as §1
Assay [4] deals with KB-3-1. The assay is described as above. Conditions: Five cell lines viability, CellTiter-Glo ATP luminescence, 48-72 h; max response: stronger effect = lower value. The procedure, abridged: as §1
Assay [5] relates to NIH3T3. The assay is described as above. Conditions: Five cell lines viability, CellTiter-Glo ATP luminescence, 48-72 h; max response: stronger effect = lower value. The procedure, abridged: as §1
Assay [6] relates to HACAT. As to the kind of experiment: qHTS assay to identify novel small-molecules to repurpose for Merkel cell carcinoma treatment (AID 1296009). Conditions: MCC and control cell lines, CellTiter-Glo viability, 72 h; at 44.8 µM (top of the series) unless noted. The procedure, abridged: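 Luminescence from CellTiter-Glo, read 10 min after addition at room temperature, reported viability following a 72 hr, 37 degree celsius treatment with NPC or MIPE compounds in titration; values normalized to plate controls.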
A general note: Quantitative high-throughput screening tests each substance at several concentrations.
Further: nearly all actives have a fitted effect of over 60% in size.

`Nc1ccc(C(=O)Nc2cccc(-c3nc(N4CCOCC4)c4oc5ncccc5c4n3)c2)cn1`: the call in assay [1] and in assay [4] was inactive. In addition, the Potency is 3260 nM (active) in assay [2], 20.6 µM (active) in assay [4] and 2310 nM (active) in assay [5]. Further, in assay [3], the max response was -11.9%.

Regarding `CCOC(=O)[C@@H](N)Cc1ccc(-c2cc(O[C@H](c3ccc(Cl)cc3-n3ccc(C)n3)C(F)(F)F)nc(N)n2)cc1`, the max response is -8.01% in assay [1], -5.12% in assay [2], 1.01% in assay [3] and 6.69% in assay [4]. For the same molecule, the outcome in assay [3] and in assay [6] was inactive.

`N#Cc1ccc(COC[C@H]2O[C@@H](n3c(NCc4ccc(Cl)c(Cl)c4)nc4c(N)ncnc43)[C@@H](O)[C@@H]2O)cc1`: the max response in assay [1] is -5.8%. The Potency in assay [2] is 16600 nM (active); in assay [3] it was 11.8 µM (active).

On to `CCOC(=O)C1=C(C)NC(=S)NC1c1cccc(O)c1` (stereo not given), for which the max response in assay [1] was -18.5%; in assay [3], -10%. The Potency in assay [2] was 13.2 nM (active); in assay [4] it was 0.0469 µM (active).

For the molecule `Cc1cnc(NC(=O)Nc2cc(Br)c(C)cc2OC[C@@H]2CNCCO2)cn1`, the max response in assay [1] was -18.7%; in assay [3], 1.25%; in assay [4], -6.69%. In addition, the Potency in assay [2] was 1320 nM (active); in assay [5] it was 4180 nM (active).

Turning to `N#CC(=C(O)c1ccc(Cl)cc1Cl)c1nc2cc(Cl)ccc2c(=O)[nH]1`, the max response is -6.32% in assay [1]; 1.08% in assay [2]; 4.62% in assay [3]; 3.32% in assay [4]; 1.52% in assay [5].

Take `CCOC(=O)N1CCN([N+]([O-])=NOc2ccc([N+](=O)[O-])cc2C#N)CC1`: the Potency in assay [1] was 5260 nM (active); in assay [2], 3320 nM (active); in assay [4], 16.6 µM (active). Besides, the max response in assay [3] was -20.9%.

For the molecule `COc1cc2c(cc1OC)[C@@H]1C(=O)c3ccc4c(c3O[C@@H]1CO2)C=CC(C)(C)O4`, the Potency in assay [1] is 14.8 nM (active); in assay [2] it was 52.6 nM (active). The max response in assay [3] was -2.92%.

For `CCCCOc1ccc(C(=O)Nc2ccc(F)cc2F)cc1`, the max response in assay [1] was -1.1%; in assay [2], 2.49%; in assay [4] it was 0.701%; in assay [5] it was -3.26%. Besides, the molecule was classed as inactive in assay [1], in assay [3], in assay [5] and in assay [6].

As for `COc1cccc2c1C(=O)c1c(O)c3c(c(O)c1C2=O)C[C@@](O)(C(=O)CO)C[C@H]3O[C@H]1C[C@H](N)[C@H](O)[C@H](C)O1`, the Potency in assay [1] is 418 nM (active); in assay [2] it was 59 nM (active); in assay [3], 0.264 µM (active); in assay [4], 0.526 µM (active).

For `Cc1ncc(-c2ccnc(Nc3ccc(S(C)(=O)=O)cc3)n2)n1C(C)C`, the Potency in assay [1] is 3720 nM (active); in assay [2], 4610 nM (active); in assay [3], 8.33 µM (active) and 5.8 µM (active); in assay [4] it was 5.26 µM (active) and 5.17 µM (active); in assay [5] it was 13200 nM (active).

On to `COc1ccc2cc([S+]([O-])Cc3ncc(C)c(OC)c3C)nc2c1`, for which the outcome in assay [1] and in assay [4] was inactive. Besides, the max response in assay [2] was 1.45%; in assay [3], 3.09%; in assay [5], -6.22%.

With `C[C@H](CCC(=O)O)[C@H]1CCC2C3C[C@H](O)[C@@H]4C[C@H](O)CC[C@]4(C)C3CC[C@@]21C` (stereo not given in full), the max response in assay [1] is 3.11%; in assay [2] it was 4.87%; in assay [3], -16.1%; in assay [4], 6.35%. The call in assay [5] was inactive.

Take `NC(=O)c1ncn([C@@H]2O[C@H](CO)[C@@H](O)[C@@H]2O)c1O`: the max response is -0.101% in assay [1], 1.7% in assay [2], 4.1% in assay [3] and 6.36% in assay [4].

For the molecule `c1cc(N[C@@H]2CCNC2)nc(-c2cnc3ccc(-c4cn[nH]c4)cn23)c1`, in assay [1], the Potency is 11800 nM (active).

For the molecule `CS[C@H]1SC[C@@H]2C(=O)N(C)[C@H](C(C)C)C(=O)OC[C@H](NC(=O)c3cnc4ccccc4n3)C(=O)N[C@H](C)C(=O)N(C)[C@@H]1C(=O)N(C)[C@H](C(C)C)C(=O)OC[C@H](NC(=O)c1cnc3ccccc3n1)C(=O)N[C@H](C)C(=O)N2C`, the Potency in assay [1] was 7.4 nM (active); in assay [2], 5.3 nM (active); in assay [3], 0.0118 µM (active).

Consider `O=C(C=CC#Cc1cccc(NS(=O)(=O)c2ccccc2)c1)NO`, for which the Potency in assay [1] was 13200 nM (active); in assay [2], 8330 nM (active); in assay [3], 11.8 µM (active); in assay [4] it was 5.26 µM (active); in assay [5], 10500 nM (active).

With `C=C1C(=O)O[C@H]2[C@@H]1CCC(C)=CCC[C@@]1(C)O[C@@H]21`, the Potency was 11800 nM (active) in assay [1], 4180 nM (active) in assay [2] and 20.9 µM (active) in assay [3].

Consider `CC(C)C[C@H](NC(=O)CNC(=O)c1cc(Cl)ccc1Cl)B1OC(=O)CC(CC(=O)O)(C(=O)O)O1` (stereo not given in full), for which the Potency was 1320 nM (active) in assay [1]; 469 nM (active) in assay [2]; 4.18 µM (active) in assay [3]; 1.05 µM (active) in assay [4]; 833 nM (active) in assay [5].

In the case of `CN[C@@H]1C[C@H]2O[C@@](C)([C@H]1OC)n1c3ccccc3c3c4c(c5c6ccccc6n2c5c31)C(=O)N[C@H]4O`, the Potency in assay [1] was 264 nM (active); in assay [2], 469 nM (active); in assay [3], 1.48 µM (active); in assay [4], 2.64 µM (active); in assay [5] it was 166 nM (active).

`CC(C)(N)c1ccc(-c2nc3ccccc3nc2-c2ccccc2)cc1`: the Potency in assay [1] was 74.3 nM (active); in assay [2], 59 nM (active); in assay [4], 1.87 µM (active); in assay [5], 25900 nM (active). Moreover, the max response in assay [1] is -8.83%; in assay [3], -35.2% and -5.95%.
